The values below come from article PMC4336329 (PLoS ONE, 2015).

SMILES strings stand for the structures. Hit rate of the full screen: of about 310,000 compounds, about 14,000 (4.5%) showed an effect of 50% or more. Effects have a minus sign here. The list comes from a sample in which strong results are over-represented; it also holds similar structures and randomly drawn compounds.
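Further: peak tail current of the secondary pulse compared with the same well before compound.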

For this test, the target named is human ether-à-go-go-related gene (hERG) potassium channel (human, UniProt Q12809). Briefly: primary screen, population patch clamp on CHO cells stably expressing hERG; higher = less effect of the substance.
Chain of human ether-à-go-go-related gene (hERG) potassium channel (Q12809 whole entry, looked up): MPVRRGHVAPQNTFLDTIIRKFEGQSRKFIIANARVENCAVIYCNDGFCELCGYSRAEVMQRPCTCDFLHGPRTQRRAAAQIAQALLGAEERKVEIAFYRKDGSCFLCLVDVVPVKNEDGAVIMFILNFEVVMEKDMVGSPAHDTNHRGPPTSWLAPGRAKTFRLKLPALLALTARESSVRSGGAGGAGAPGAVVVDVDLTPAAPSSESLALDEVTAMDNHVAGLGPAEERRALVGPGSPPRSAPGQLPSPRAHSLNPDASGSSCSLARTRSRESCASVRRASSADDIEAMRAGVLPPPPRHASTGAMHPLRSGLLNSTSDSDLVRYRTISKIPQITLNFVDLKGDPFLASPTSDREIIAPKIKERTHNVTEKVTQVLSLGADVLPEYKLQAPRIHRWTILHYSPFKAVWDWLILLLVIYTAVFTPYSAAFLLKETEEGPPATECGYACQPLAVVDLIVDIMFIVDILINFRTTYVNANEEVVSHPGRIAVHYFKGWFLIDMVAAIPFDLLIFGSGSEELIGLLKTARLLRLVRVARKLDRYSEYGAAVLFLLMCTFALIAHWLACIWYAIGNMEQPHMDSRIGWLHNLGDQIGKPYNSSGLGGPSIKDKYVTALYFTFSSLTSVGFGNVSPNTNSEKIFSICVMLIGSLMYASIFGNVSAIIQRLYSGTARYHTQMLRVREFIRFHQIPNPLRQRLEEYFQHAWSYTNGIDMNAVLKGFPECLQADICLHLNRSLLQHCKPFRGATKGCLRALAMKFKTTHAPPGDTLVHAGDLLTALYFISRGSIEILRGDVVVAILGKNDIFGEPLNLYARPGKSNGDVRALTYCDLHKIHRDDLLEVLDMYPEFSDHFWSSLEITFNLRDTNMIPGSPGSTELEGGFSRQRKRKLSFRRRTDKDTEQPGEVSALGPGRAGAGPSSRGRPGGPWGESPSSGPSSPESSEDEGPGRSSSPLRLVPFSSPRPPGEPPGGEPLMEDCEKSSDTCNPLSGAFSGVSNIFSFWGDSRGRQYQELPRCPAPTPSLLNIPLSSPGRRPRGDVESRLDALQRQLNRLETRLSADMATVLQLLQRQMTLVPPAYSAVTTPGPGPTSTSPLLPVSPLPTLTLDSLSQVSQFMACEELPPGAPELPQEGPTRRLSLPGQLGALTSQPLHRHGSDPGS
Turning to `CCOC(=O)n1n[n+]([O-])c2ccccc21`, the “hERG current change (%, negative = inhibition) at 10uM” value turned out to be 35.5%.
Next, `O=C(c1ccc(NC2=NC3CS(=O)(=O)CC3S2)cc1)N1CCN(c2ccc([N+](=O)[O-])cc2)CC1` (stereo not drawn): -4.75%.
Next, `O=C(Nc1c2c(nn1-c1ccccc1)CS(=O)C2)c1ccc(S(=O)(=O)N2CCOCC2)cc1` (stereo not drawn): 17.4%.
As for `O=C1CCCCC1Sc1nnc(Nc2ccccc2)s1` (stereo not drawn), the “hERG current change (%, negative = inhibition) at 10uM” value is listed as -7.47%.
Next, `COC(=O)c1ccccc1Oc1nc(Cl)cc(OC)n1`: -12.1%; `O=C1NCCN(Cc2ccoc2)C1CC(=O)N(Cc1ccccc1)CC1CCC1` (stereo not drawn): 8.87%.
Then `Cc1cccc(N2CCN(Cc3cc(=O)n4ccsc4n3)CC2)c1C`, with -37.1%; and `Oc1ccc(C(c2nnnn2CCc2ccccc2)N2CCN(c3nc4ccccc4s3)CC2)cc1` (stereo not drawn), with 9.25%; and `Cc1cc(C)c2c(CN3CCN(Cc4ccccc4)CC3)cc(=O)oc2c1C.Cl`, with -40.8%.
With `COc1ccc(Nc2cc(C)nc3c(C)cccc23)cc1OC`, the “hERG current change (%, negative = inhibition) at 10uM” value amounted to -21.3%.
Consider `O=C(c1ccc(-c2ccc([N+](=O)[O-])cc2)o1)N1CCCCC1`, for which the “hERG current change (%, negative = inhibition) at 10uM” value is -58.4%.
Next, `CC1CCCN(CC(O)COc2ccc(Cl)cc2)C1.Cl` (stereo not drawn): -69.2%; `O=C(CN1CCCCCC1)Nc1ccc([N+](=O)[O-])cc1Br`: 6.13%; `COc1ccc2[nH]c3c(c2c1)CCN1C(=O)N([C@@H](C)C(=O)NCc2ccccc2OC)C(=O)[C@]31C`: -17.2%.
Consider `O=C(CSc1nnnn1-c1ccccc1)Nc1ccc(Cl)cn1`, for which the “hERG current change (%, negative = inhibition) at 10uM” value is 2.66%.
Then `CC[C@@H](C)[C@H](NC(=O)OC(C)(C)C)c1nnc(S(=O)(=O)Cc2cc(C)ccc2C)o1`, with 4.09%; and `O=C(CNC(=O)/C(=C\c1ccc(Br)cc1)NC(=O)c1ccccc1)OCc1ccccc1`, with -59.9%; and `CCOC(=O)c1cc2sccc2n1CC(=O)N1CCN(C(=O)c2ccco2)CC1`, with -48.2%.
Then `O=C(CSc1ccc(Cl)cc1)NNC(=O)c1cccnc1`, with -21%.
Then `Cc1ccc(-c2csc(N3CCN(CCCn4c(C(F)(F)F)nc5ccccc54)CC3)n2)cc1`, with -4.95%; and `Cc1ccccc1C1=NC(C(F)(F)F)(C(F)(F)F)c2c(n(-c3ccc(F)cc3)c(=O)[nH]c2=O)N1`, with 12.5%.
As to `CCCC(=O)c1ccc(N2CCCCC2)c(F)c1`, the “hERG current change (%, negative = inhibition) at 10uM” value was 10.5%.
For the compound `Cc1sc2ncnc(NCC(O)c3ccc([N+](=O)[O-])cc3)c2c1C` (stereo not drawn), the “hERG current change (%, negative = inhibition) at 10uM” value is on record as -71.6%.
Then `O=S(=O)(NCC(c1cccnc1)N1CCN(Cc2ccccc2)CC1)c1cc(F)ccc1F` (stereo not drawn), with -69.1%.
